Screening data as filed in PubChem.
RPL19A TOR yeast = RPL19A-GFP expression modulators in yeast, primary screen, cell-based, S. cerevisiae, multiplex flow cytometry, MLPCN. S. cerevisiae RPL19A-GFP strain, 3 h; hits give low values. percent response vs DMSO, % at 10 µM. 330,000 tested, 0.3% active;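 active = percent response vs DMSO below 50%; inconclusive = fewer than 70 events counted for the yeast strain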;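 also: median channel GFP fluorescence of the barcoded RPL19A-GFP strain; lower means less RPL19A-GFP as with rapamycin TOR inhibition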
MEP2 TOR yeast = modulators of MEP2-GFP levels in yeast, primary screen, S. cerevisiae, multiplex flow cytometry, MLPCN library. 330,000 tested, 0.51% active. S. cerevisiae MEP2-GFP strain, 3 h; 100% = DMSO control level. GFP response vs DMSO, % at 10 µM. AID 2016, 2009;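 active = GFP response versus DMSO above a set limit, roughly screen mean plus 3 SD, cut at about 180% in these data; inconclusive = fewer than 70 cells counted for a yeast strain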;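 also: median GFP fluorescence of the barcode-gated MEP2-GFP cells per well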
CIT2-GFP yeast = modulators of CIT2-GFP expression in yeast, primary screen, S. cerevisiae, GFP fusion, multiplex flow cytometry, MLPCN library | S. cerevisiae CIT2-GFP strain, 3 h; 100 means same as DMSO wells | GFP response vs DMSO, % at 10 µM | 320,000 tested, 0.065% active | AID 2029, 2009;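 active = GFP response relative to DMSO above a set limit, near the screen mean plus 3 SD, cut at about 150% in these data; inconclusive = Fewer than 70 cells measured for a yeast strain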;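 also: ratio of well median GFP fluorescence to mean of DMSO wells on the plate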
Efflux pump mplx = inhibitors of Candida efflux pumps in yeast, primary screen, S. cerevisiae, Nile Red, multiplex. AID 485275, 2010. inhibition, % at 10 µM. S. cerevisiae Candida pump triplex. 330,000 tested, 0.44% active;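 active = plate passing quality check with inhibition over a set limit, or well fluorescence over plate mean plus 4 SD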;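 also: Nile Red retained in pooled yeast measured as flow cytometry median fluorescence; higher means more Nile Red kept so more efflux inhibition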
LAP4-GFP MLPCN = modulators of LAP4-GFP expression in yeast, primary screen, S. cerevisiae, multiplex flow cytometry, MLPCN library; GFP response vs DMSO, % at 10 µM; 3 h; median GFP as percent of DMSO wells; 320,000 tested, 0.34% active;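 active = GFP response vs DMSO above a set limit, about the screen mean plus 3 SD, cut at about 150% in these data; inconclusive = under 70 cell events counted for the yeast strain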
AGP1 TOR yeast = modulators of AGP1-GFP expression in yeast TOR pathway, primary screen, cell-based, multiplex flow cytometry, S. cerevisiae, MLPCN library. GFP response vs DMSO, % at 10 µM. AID 2066, 2009. 320,000 tested, 0.02% active. 3 h; GFP as percent of DMSO wells;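 active = GFP response relative to DMSO above a set limit, near screen average plus 3 SD, cut at about 150% in these data; inconclusive = fewer than 70 cells counted for the yeast strain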;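 also: median GFP channel fluorescence of the gated AGP1 strain per well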
Large screens that a line does not name were inactive; [ ] = remark or other dose. The list is not random: actives were taken first. Their share in the collection is about 1.3%.

O=c1[nH]c(CN2CCCCC2)nc2c1C1(CCCCC1)Cc1ccccc1-2	CIT2-GFP yeast 157
CCC(C)N(C(=O)CSc1nc2ccc(OC)cc2[nH]1)C1CCS(=O)(=O)C1 (configuration not stated)	none
COc1ccc(S(=O)(=O)N2CCN(C(=O)c3c(C)nn(-c4ccccc4)c3Cl)CC2)cc1	RPL19A TOR yeast 19[may fluoresce violet], MEP2 TOR yeast 521[may fluoresce violet], CIT2-GFP yeast inconclusive, AGP1 TOR yeast inconclusive
CCN(CC)S(=O)(=O)c1cc(C(=O)NCCN2CCOCC2)ccc1Cl	none
O=C(Nc1c2ccccc2nc2ccccc12)C(Cl)(Cl)Cl	RPL19A TOR yeast 46
COc1cc(NC(=O)C/C(C)=N/NC(=O)c2ccccn2)c(OC)cc1Cl	RPL19A TOR yeast 48[may fluoresce violet], MEP2 TOR yeast 324[may fluoresce violet], CIT2-GFP yeast inconclusive, AGP1 TOR yeast inconclusive
CN(C(=O)Cn1nc(C(=O)O)c2ccccc2c1=O)C1(C#N)CCCCC1	none
O=C(c1ccc2c(c1)OCO2)N1CCC(Cc2ccccc2)CC1	RPL19A TOR yeast 26[may fluoresce violet], MEP2 TOR yeast 273[may fluoresce violet], CIT2-GFP yeast inconclusive, AGP1 TOR yeast inconclusive
COc1ccc(-c2sc3ccccc3c2-c2ccc(OCCN3CCCCC3)cc2)cc1	none
CCc1nnc(NC(=O)CSc2nnc(C3CCCCC3)n2-c2cccc(Cl)c2)s1	RPL19A TOR yeast 49, MEP2 TOR yeast active, CIT2-GFP yeast 199, LAP4-GFP MLPCN 343, AGP1 TOR yeast 198
O=C(CSc1cccc[n+]1[O-])c1cc2ccccc2o1	LAP4-GFP MLPCN 155
COC(=O)[C@@H](NC(=O)N1CCN(C(=O)C2COc3ccccc3O2)CC1)C(C)C (some centres not stated)	RPL19A TOR yeast 19[may fluoresce violet], CIT2-GFP yeast inconclusive, AGP1 TOR yeast inconclusive
O=C(CSc1ccccc1C(=O)O)NC12CC3CC(CC(C3)C1)C2	none
Nc1c(C(=O)O)sc2nc3c(cc12)CCCC3	none
Cc1cc(O)c(C(=O)/C=C/c2cccc([N+](=O)[O-])c2)c(=O)o1	none
Cc1nc(C)n(CC(C)C(=O)N2CCN(S(=O)(=O)c3ccccc3)CC2)n1 (configuration not stated)	RPL19A TOR yeast 40.0[may fluoresce violet], MEP2 TOR yeast inconclusive, CIT2-GFP yeast inconclusive, LAP4-GFP MLPCN inconclusive, AGP1 TOR yeast inconclusive
Brc1ccc2c(c1)OCCOCCOc1cc(Br)ccc1OCCOCCOCCO2	LAP4-GFP MLPCN 219
O=C(O)CC(NC(=O)/C(=C/c1ccccc1)NC(=O)c1ccccc1)c1ccccc1 (configuration not stated)	RPL19A TOR yeast 37.1[may fluoresce violet], MEP2 TOR yeast 261.3[may fluoresce violet], CIT2-GFP yeast inconclusive, AGP1 TOR yeast inconclusive
CN1CCN(C(=O)c2ccc3c(c2)NC(=O)C(C)(C)O3)CC1	RPL19A TOR yeast 15[may fluoresce violet], MEP2 TOR yeast 259[may fluoresce violet], CIT2-GFP yeast inconclusive, AGP1 TOR yeast inconclusive
Cc1ncc2c(n1)-c1cc(F)ccc1SC2	MEP2 TOR yeast 178
CN(C)Cc1c(O)c(Cl)cc2c3c(c(=O)oc12)CCCC3	MEP2 TOR yeast 175[may fluoresce violet], CIT2-GFP yeast inconclusive
CC(=O)C1=C(O)C(=O)N(CCO)C1c1ccccc1 (configuration not stated)	none
CC(=O)C1CCN(Cc2ccccc2)CC1	none
CCN(CC)c1ccc2cc(C(C)=O)c(=O)oc2c1	RPL19A TOR yeast 19[may fluoresce violet], MEP2 TOR yeast 311[may fluoresce violet], CIT2-GFP yeast inconclusive (no result: AGP1 TOR yeast)
Cc1c(CC(C)C)nc(N)c(C#N)c1-c1ccccc1	MEP2 TOR yeast 350.2
COc1cccc(CC(NC(C)=O)C(=O)NC2CCN(c3nnnn3-c3ccccc3)CC2)c1 (configuration not stated)	none
O=C(C1COc2ccccc2O1)N1CCCC1 (configuration not stated)	none
COc1cc(NC(=O)c2ccccc2)ccc1NC(=O)c1cc2ccccc2o1	MEP2 TOR yeast 207
O=Cc1c(Sc2ccccc2)nc2ccccn2c1=O	MEP2 TOR yeast 223[may fluoresce violet], CIT2-GFP yeast inconclusive, AGP1 TOR yeast inconclusive
NC(=O)c1cc2ccccc2oc1=NCc1ccccc1	none
Cc1c(Cl)cnc(NC(=O)COC(=O)c2ccncc2)c1Cl	none
COc1ccc(OC)c(C2C(C(=O)Nc3nc4ccccc4s3)=C(C)NC3=C2C(=O)CCC3)c1 (configuration not stated)	MEP2 TOR yeast 183
Cn1cc(S(=O)(=O)N2CCOCC2)cc1C(=O)NCc1ccccc1Cl	none
Cc1ccc(S(=O)(=O)N2CCCCC2)cc1NC(=O)C1CC(=O)N(c2ccc3c(c2)OCCO3)C1 (configuration not stated)	none
O=C(Nc1nc2c(s1)CN(Cc1ccccc1)CC2)c1cccc(S(=O)(=O)N2CCc3ccccc32)c1	RPL19A TOR yeast 20[may fluoresce violet], MEP2 TOR yeast inconclusive, CIT2-GFP yeast inconclusive, LAP4-GFP MLPCN inconclusive, AGP1 TOR yeast inconclusive
COc1ccc(N2CCN(C(C)C(=O)N3CCCC3)CC2)cc1 (configuration not stated)	none
COc1cc(OC)cc(-n2c3nc4ccccc4nc3c3c(=O)n(CC4CCCO4)cnc32)c1 (configuration not stated)	Efflux pump mplx 1.1
COc1ccc(N(Cc2cc(=O)[nH]c3ccccc23)C(=O)C(C)C)cc1	none
O=C(Cn1c(=O)n(-c2ccccc2)c(=O)c2sccc21)N1CCCC1	RPL19A TOR yeast 43[may fluoresce violet], MEP2 TOR yeast 184[may fluoresce violet], CIT2-GFP yeast inconclusive, AGP1 TOR yeast inconclusive
COc1cccc(NC(=O)NNC(=O)c2ccc3c(c2)NC(=O)C(C)(C)O3)c1	none
COc1ccc(CNC(C)C23CC4CC(CC(C4)C2)C3)c(OC)c1OC (configuration not stated)	none
Cc1cc(C)cc(N(C(=O)c2csnn2)C(C(=O)NC2CCCC2)c2cccnc2)c1 (configuration not stated)	MEP2 TOR yeast 184[may fluoresce violet], CIT2-GFP yeast inconclusive
CC(=O)N1CCN(c2ccc(NS(=O)(=O)c3ccc(C)cc3)cc2)CC1	none
CC(=O)c1cccc(NC(=O)CC2CCCC2)c1	none
O=C(/C=C/c1ccccc1)Nc1ncn[nH]1	LAP4-GFP MLPCN 163.0
COc1ccc(C(C)=O)cc1CC(=O)Nc1ccccc1-c1ccccc1	none
O=C(Nc1cccc(-c2ccc(N3CCCCC3)nn2)c1)C(F)(F)F	MEP2 TOR yeast 550.7[may fluoresce violet], CIT2-GFP yeast inconclusive
CC(OC(=O)CSc1ccc([N+](=O)[O-])cc1)C(=O)NCc1ccccc1 (configuration not stated)	LAP4-GFP MLPCN 201.0
O=C(O)c1ccc2ccc3ccccc3c2c1	MEP2 TOR yeast 205.3
CCOC(=O)c1ccc(COC(=O)c2ccc3c(c2)-c2ccccc2C3=O)cc1	none
COc1ccccc1CN1CC(C(=O)N(C)Cc2ccncc2C)CCC1=O (configuration not stated)	none
